Test [1] can be described thus: Cell Viability - N2a (AID 540).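 For activity change, negative = cytotoxicity: plate controls were DMSO alone for no effect and tamoxifen control for full effect.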 Note: nearly all actives have a fitted effect of over 45% in size. Note: potency is the fitted concentration of half-maximal effect. To be noted: N2a mouse neuroblastoma cell viability; activity change, negative = cytotoxicity: at 92.2 µM (top of the series). In a few lines: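 Mouse neuroblastoma N2a cells (1500/well) were preincubated 5 hr at 37 °C, then exposed to compounds for 40 hr at 37 °C in complete medium. Viability was read as intracellular ATP by CellTiter-Glo luminescence; AC50 from Hill fits.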

Test [2] is described as follows: Cell Viability - NIH 3T3 (AID 541).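 Note: plate controls were DMSO alone for no effect and tamoxifen positive control for full effect; nearly all actives have a fitted effect of over 25% in size.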 To be noted: NIH 3T3 cell viability, qHTS; activity change, negative = cytotoxicity: at 92.2 µM (top of the series). Put shortly:
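NIH 3T3 mouse embryo fibroblasts (1000 cells/well) were plated in complete medium and treated with compound for 40 hr at 37 °C. Viability was read as intracellular ATP by CellTiter-Glo luminescence; AC50 values came from Hill-equation fits of concentration-response data.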
(In general: In qHTS, concentration-response curves come from the screen itself.)

The nature of test [3]: Cell Viability - HUV-EC-C (AID 542). For activity change, negative = cytotoxicity: % is set by controls: 0 for no effect and ±100 for the full control effect. Note: nearly all actives have a fitted effect of over 35% in size. Note: potency is the fitted concentration of half-maximal effect. In a few lines: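 HUV-EC-C normal human vascular endothelial cells, 1000 cells/well, pre-incubated 5 hr at 37 °C, then exposed to compounds for 40 hr at 37 °C in complete medium. Viability measured as intracellular ATP by CellTiter-Glo luminescence; AC50 from Hill fits.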
A short description of test [4]: Cell Viability - H-4-II-E (AID 543). Note: nearly all actives have a fitted effect of over 35% in size. Note: potency is the fitted concentration of half-maximal effect. Put shortly: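 Rat hepatoma H-4-II-E cells (1500/well) were plated, incubated 5 hr at 37 °C, then exposed to compounds for 40 hr at 37 °C. Cellular ATP was read by CellTiter-Glo luminescence; AC50 came from Hill-equation fits of concentration-response data.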
A short description of test [5]: Cell Viability - SH-SY5Y (AID 544).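 For viability change, negative = cytotoxic: 0% = DMSO alone and -100% = 100 µM tamoxifen.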 Note: nearly all actives have a fitted effect of over 55% in size. Note: potency is the fitted concentration of half-maximal effect. To be noted: SH-SY5Y neuroblastoma cell viability; viability change, negative = cytotoxic: at 92.2 µM (top of the series). Put shortly: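 Human neuroblastoma SH-SY5Y cells (1500/well) in complete medium were exposed to compounds for 40 hr at 37 °C; intracellular ATP was then quantified by CellTiter-Glo luminescence after 20 min at room temperature. AC50 came from Hill-equation concentration-response fits.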

A short description of test [6]: Cell Viability - Renal Proximal Tubule (AID 545).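 For activity change, negative = cytotoxicity: 0% = DMSO only and -100% = 100 µM tamoxifen.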 Note: nearly all actives have a fitted effect of over 40% in size. Note: potency is the fitted concentration of half-maximal effect. The note with it: renal proximal tubule cells viability, primary cells of rat origin; activity change, negative = cytotoxicity: at 91.7 µM (top of the series). In a few lines: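 In this qHTS format, normal rat kidney-derived proximal tubule cells in complete culture medium receive compound titrations, then sit 40 hours at 37 °C before luciferase-based ATP quantitation; potency is reported as AC50 from concentration-response curves.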

Test [7] is described as follows: Cellular Toxicity (caspase-3) HepG2 (AID 654).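 Note: cells exposed to compound for 16 hours before reading; 0% = DMSO alone and 100% = caspase signal from 100 µM tamoxifen.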 In a few lines: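 HepG2 cells (1500/well) in complete medium were treated with compounds for 16 hr at 37 °C. Caspase-3/7 activity was then read as luminescence from peptide-aminoluciferin cleavage. AC50 came from Hill fits, normalized to DMSO and 100 uM tamoxifen.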
A short description of test [8]: Cellular Toxicity (caspase-3) Jurkat (AID 655).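 Note: cells exposed to compound for 16 h at 37 °C before reading.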 Note: potency is the fitted concentration of half-maximal effect. In a few lines: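 qHTS in human Jurkat T-cell leukemia line: 16 hr compound treatment at 37 °C, caspase-3/7 activity measured by Caspase-Glo luminescence. AC50 derived from Hill equation.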
Test [9] can be described thus: Cellular Toxicity (caspase-3) HUV-EC-C (AID 656).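 Note: 0% = DMSO basal and 100% = 100 µM tamoxifen.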 Put shortly: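 Concentration-dependent caspase 3/7 induction was assessed in HUV-EC-C cells exposed for 16 hours. Data scaled between DMSO and tamoxifen (100 uM) controls.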
Test [10] is described as follows: Cellular Toxicity (caspase-3) BJ (AID 658).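 Note: 0% = DMSO basal and 100% = 10 µM staurosporine.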 Put shortly: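 BJ human foreskin fibroblasts, 1000 cells/well, treated 16 hours at 37 °C in complete medium; caspase 3/7 activity by Caspase-Glo luminescence after 1 hr at room temperature. Normalized to DMSO and 10 uM staurosporine; AC50 from Hill fits.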
A short description of test [11]: Cellular Toxicity (caspase-3) MRC-5 (AID 659).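 Note: 0% = DMSO basal and 100% = 10 µM staurosporine.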 Put shortly:
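MRC-5 human normal lung fibroblasts, 1500 cells/well, treated 16 h at 37 °C in complete medium. Caspase 3/7 measured by Caspase-Glo luminescence after 1 h at room temperature. Normalized to DMSO and 10 uM staurosporine; AC50 from Hill fit.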

Test [12] in a line: Cellular Toxicity (caspase-3) Mesangial (AID 660). In a few lines:
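Human renal glomerular mesangial cells (1000/well) were treated with compounds for 16 h at 37 °C in complete medium, then caspase 3/7 activity was read by Caspase-Glo luminescence. Data were normalized to DMSO and 100 uM tamoxifen; AC50 from Hill fits.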

Test [13] in a line: Cellular Toxicity (caspase-3) SK-N-SH (AID 661).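 Note: 0% = DMSO basal and 100% = 10 µM staurosporine.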 In a few lines:
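SK-N-SH human neuroblastoma cells (1500/well) were treated with compounds for 16 hr at 37 °C in complete medium; caspase 3/7 activity was read by Caspase-Glo luminescence. AC50 came from Hill fits of data normalized to DMSO and 10 uM staurosporine.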

A short description of test [14]: Cellular Toxicity (caspase-3) Hek293 (AID 664).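 Note: cells exposed to compound for 16 h at 37 °C before readout.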 Put shortly: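 HEK293 cells were exposed to compounds in complete medium for 16 hr at 37 °C, then caspase-3/7 activity was read by Caspase-Glo 3/7 luminescence after 20 min at room temperature. Data normalized to DMSO and 100 uM tamoxifen; AC50 from Hill fits.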
Test [15] is described as follows: Cellular Toxicity (caspase-3) N2a (AID 665).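 Note: compound exposure lasted 16 h at 37 °C before readout.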 In a few lines:
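Mouse N2a neuroblastoma cells (1500/well) were treated with compounds for 16 h at 37 °C, then caspase-3/7 activity was read by Caspase-Glo luminescence after 1 h at room temperature. Data were normalized to DMSO and 10 uM staurosporine; AC50 from Hill fits.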

Test [16] can be described thus: Cellular Toxicity (caspase-3) SHSY5Y (AID 657). Note: potency is the fitted concentration of half-maximal effect. Put shortly: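 Readout: caspase-cleaved peptide-aminoluciferin substrate driving luciferase light in SH-SY5Y neuroblastoma cells after 16 h treatment. Response normalized to DMSO and 10 uM staurosporine controls.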
The nature of test [17]: Cellular Toxicity (caspase-3) H-4-II-E (AID 663).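 For caspase-3 activation: cells exposed to compound for 16 hr before readout; 0% = DMSO basal and 100% = 100 µM tamoxifen.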 Note: potency is the fitted concentration of half-maximal effect. The note with it: Potency: caspase-3 activation. Put shortly: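 Rat hepatoma H-4-II-E cells (1500/well) plated 5 hr, then exposed to compound titrations for 16 hr at 37 °C. Caspase-Glo 3/7 luminescence read after 20 min at RT; data normalized to DMSO and 100 uM tamoxifen, AC50 from Hill fits.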
Test [18] deals with 3',5'-cyclic-AMP phosphodiesterase 4B (Homo sapiens) (UniProt Q07343). In words: qHTS Assay for Inhibitors of PDE-IV (AID 607; active = well fitted activation curve with a large enough effect in the main read-out, with a control signal flat, not every such curve was filed as active; note: % of control where 0% means no effect). In a few lines: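 ACTOne HEK293 cells carry a modified cAMP-gated CNG channel and express endogenous PDE4; plated 1000 cells/well, compounds up to 22.9 uM final. Membrane-potential dye fluorescence (ex 535/em 590) was read; parental cells received 10 uM forskolin + 100 uM RO 20-1724.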
3',5'-cyclic-AMP phosphodiesterase 4B (Homo sapiens), sequence (Q07343 whole entry, looked up): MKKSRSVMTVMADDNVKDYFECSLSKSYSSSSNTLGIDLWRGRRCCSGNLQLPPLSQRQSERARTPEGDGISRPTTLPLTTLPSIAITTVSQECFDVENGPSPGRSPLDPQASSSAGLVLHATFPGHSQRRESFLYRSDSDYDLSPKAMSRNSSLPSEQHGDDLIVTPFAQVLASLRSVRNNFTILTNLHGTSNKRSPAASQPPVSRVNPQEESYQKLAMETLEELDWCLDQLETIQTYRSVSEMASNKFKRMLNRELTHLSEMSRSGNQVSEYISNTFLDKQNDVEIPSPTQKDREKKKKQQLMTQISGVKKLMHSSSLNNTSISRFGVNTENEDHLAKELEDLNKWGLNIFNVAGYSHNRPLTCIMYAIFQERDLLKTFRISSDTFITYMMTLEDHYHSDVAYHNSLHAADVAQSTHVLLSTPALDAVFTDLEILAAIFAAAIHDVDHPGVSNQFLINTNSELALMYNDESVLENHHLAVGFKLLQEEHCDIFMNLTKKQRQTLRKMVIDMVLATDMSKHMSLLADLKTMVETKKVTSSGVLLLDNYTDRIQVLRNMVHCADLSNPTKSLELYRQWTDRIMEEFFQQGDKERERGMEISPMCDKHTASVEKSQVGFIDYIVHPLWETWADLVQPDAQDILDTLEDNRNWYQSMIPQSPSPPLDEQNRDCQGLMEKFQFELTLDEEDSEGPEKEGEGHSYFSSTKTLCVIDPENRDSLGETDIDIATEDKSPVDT

Values without a mark were called inactive. Results filed as inconclusive are left out. Active and inactive are the calls of the source. Unless noted, calls come from the whole dose curve; as a rule, active = well fitted curve in the direction sought with a large enough effect; inconclusive = small, poorly fitted or top-dose-only effect, or another doubt; inactive = no such curve, though single readings can be large; an effect the other way counts as inactive or inconclusive.

As for `Nc1ccc(O)cc1`, the Potency was 31.6 µM (active) in test [1]; 31.6 µM (active) in test [3]; 39.8 µM (active) in test [4]; 25.1 µM (active) in test [5]; 25.1 µM (active) in test [6]. The activity change, negative = cytotoxicity in test [2] was -133% (active). The outcome in test [7], in test [9], in test [10], in test [11], in [12] and in test [13] was inactive. Further, the call in test [14] and in test [15] was inactive. Further, the Potency entry in [8] was “inactive”.
As to `Cc1cc(C(C)(C)C)c(O)c(C(C)(C)C)c1`, the Potency entry in [1], in [3], in test [4], in test [5], in [6] and in test [8] was “inactive” each time. Also, the Potency result in test [16] and in test [17] was “inactive” each time. In addition, in test [2], the activity change, negative = cytotoxicity was 2.09%. In addition, the compound was classed as inactive in test [7], in [9], in test [10], in [11], in test [12] and in test [13]. Also, the compound was classed as inactive in [15].
For `Cc1ncc(CO)c(CO)c1O`, the call in [18] was inactive.
On to `O=C(c1ccccc1)c1ccccc1`, for which the Potency entry in [1], in test [3], in [4], in test [5], in test [6] and in test [8] was “inactive” each time. The Potency result in test [16] and in test [17] was “inactive” in each case. In addition, the activity change, negative = cytotoxicity in test [2] is -23.6%. The call in test [7], in test [9], in test [10], in [11], in test [12] and in test [13] was inactive. The compound was classed as inactive in test [14] and in test [15].
As for `O=C(NO)c1ccccc1`, the Potency entry in [1], in test [3], in test [4], in test [5], in [6] and in test [8] was “inactive” throughout. The Potency entry in test [16] and in test [17] was “inactive” throughout. The compound was called inactive in test [7], in test [9], in test [10], in [11], in test [12] and in [13]. For the same compound, the outcome in [14] and in test [15] was inactive.
Consider `Nc1c2ccccc2nc2ccccc12`, for which the results for the activity change, negative = cytotoxicity in [1] and in test [2] were -89.3% (active) and -137% (active), respectively. Further, the Potency was 15.8 µM (active) in [3]; 15.8 µM (active) in test [4]; 7.94 µM (active) in [5]; 31.6 µM (active) in test [6]; 31.6 µM (active) in test [8]; 39.8 µM (active) in test [16]. For the same compound, the Potency in test [17] is 31.6 µM (active). In addition, the call in test [9], in test [11] and in [12] was inactive.
As to `OCc1c[nH]c2ccccc12`, the Potency entry in [1], in test [3], in test [4], in test [5], in test [8] and in test [16] was “inactive” in each case. Also, the Potency result in [17] is “inactive”. Moreover, the activity change, negative = cytotoxicity in [2] is 0.242%. Also, the call in test [7], in test [9], in test [10], in [11], in test [12] and in test [13] was inactive. Moreover, the result in test [14] and in test [15] was inactive.

The values are drawn from PubChem BioAssay (NCATS).
